In PubChem BioAssay (NCATS) one finds Potency, outcome and max response data, which are given here for four compounds.

In test [1] the test system is Zika virus NS2B-NS3 protease (linked construct). Kind of test: Primary screen NINDS Rhodamine qHTS for Zika virus inhibitors (AID 1347160). Note: nearly all actives have a fitted effect of over 55% in size. A digest of the protocol: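 Percent inhibition, normalized to uninhibited and enzyme-free controls, is fitted to a 4-parameter Hill equation. Fluorescence change comes from a 15-min cleavage of 1.5 microM bis-peptide Rhodamine110 substrate by 25 nM linked NS2B-NS3 at room temperature.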

In test [2] the target is Calcium and integrin-binding protein 1 (Homo sapiens) (UniProt Q99828). Kind of test: Primary qHTS for Identification of Calcium Integrin Binding Protein 1 (CIB1) Competitor (AID 1508620). Note: potency is the fitted concentration of half-maximal effect. A digest of the protocol: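 Fluorescence polarization competition: CIB1-GST (1 uM final) preincubated with compound 15 min at room temperature, then FITC-labeled alphaIIb peptide (100 nM final) added for another 15 min. Polarization read at Ex 480/Em 540.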
Sequence of Calcium and integrin-binding protein 1 (Homo sapiens) (Q99828 whole entry, looked up): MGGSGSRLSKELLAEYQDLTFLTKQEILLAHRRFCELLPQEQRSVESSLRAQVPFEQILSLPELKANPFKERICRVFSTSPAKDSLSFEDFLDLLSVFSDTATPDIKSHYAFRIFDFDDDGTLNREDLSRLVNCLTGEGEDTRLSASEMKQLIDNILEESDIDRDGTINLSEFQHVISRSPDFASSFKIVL
For orientation: qHTS replaces the single test concentration by a dilution series.

The nature of test [3]: Primary qHTS for inhibitors of nuclear receptor binding SET domain protein 2 (NSD2) in an isogenic RCH-ACV NSD2 p.E1099K mutant (9B) (AID 1645876). Note: nearly all actives have a fitted effect of over 70% in size. Note: potency is the fitted concentration of half-maximal effect.
Test [4] deals with Glutathione peroxidase 1 (Homo sapiens) (UniProt P07203). Kind of test: Primary qHTS Assay for Inhibitors of Recombinant Selenoprotein Glutathione Peroxidase 1 (GPX1) (AID 1845191). Note: nearly all actives have a fitted effect of over 65% in size. A digest of the protocol:
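Recombinant GPX1 (10 nM final) was preincubated with compound for 30 min at room temperature, then reacted with 1 mM GSH, 0.5 mM CHP, 0.5 mM NADPH and 100 nM glutathione reductase; NADPH fluorescence (340/450 nm) was read at 0 and 15 min.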

Test [5] deals with Phospholipid hydroperoxide glutathione peroxidase GPX4 (Homo sapiens) (UniProt P36969). Kind of test: Primary qHTS Assay for Inhibitors of Recombinant Selenoprotein Glutathione Peroxidase 4 (GPX4) (AID 1845192). Note: nearly all actives have a fitted effect of over 65% in size. In outline: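 GR-coupled readout: 100 nM GR, 1 mM GSH, 0.5 mM NADPH; NADPH fluorescence (ex 340/em 450 nm) read at t=0 and after 15 min RT. GPX4 200 nM, preincubated 30 min with compound; substrate 0.5 mM CHP.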
Sequence of Phospholipid hydroperoxide glutathione peroxidase GPX4 (Homo sapiens) (P36969 whole entry, looked up): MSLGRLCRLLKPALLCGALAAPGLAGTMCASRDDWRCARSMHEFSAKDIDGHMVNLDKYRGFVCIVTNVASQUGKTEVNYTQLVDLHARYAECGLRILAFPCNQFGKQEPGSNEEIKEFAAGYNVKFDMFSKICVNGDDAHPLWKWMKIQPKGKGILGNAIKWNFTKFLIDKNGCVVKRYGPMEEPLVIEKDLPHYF

Test [6] concerns the target Luciferin 4-monooxygenase (Photinus pyralis) (UniProt P08659). Kind of test: Primary firefly luciferase (FLuc) qHTS assay for identification of artifact compounds. (AID 1845220). Note: nearly all actives have a fitted effect of over 60% in size. The note with it: outcome: dose series up to 54.1 µM unless noted. In outline:
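qHTS, 15 min compound preincubation with substrate (10 uM luciferin, 10 uM ATP) at RT, then 10 nM FLuc; 5 min; luminescence; % inhibition vs no-enzyme/DMSO controls, 4-parameter Hill fit.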

Test [7] can be described thus: Primary fluorescence-based thiol-reactive (MSTI) qHTS assay for identification of artifact compounds. (AID 1845221).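 Note: thiol-reactive compounds lower the probe fluorescence signal; nearly all actives have a fitted effect of over 65% in size.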 A digest of the protocol: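 Probe: MSTI 4 uM, PBS pH 7.4, 2% DMSO. Incubation 1 h, RT, light-protected. Readout fluorescence 525/598 nm.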
Test [8] has as its system Nanoluciferase (engineered Oplophorus gracilirostris luciferase). Kind of test: Primary Nanoluciferase (NLuc) qHTS assay for identification of artifact compounds. (AID 1845222).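 Note: 0% = DMSO and -100% = no enzyme.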 A digest of the protocol: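 Luminescence read-out of secreted NLuc in S16 cell conditioned medium (1:55); compounds tested with 15 min RT preincubation, then Nano-Glo substrate 1:100, 5 min. % inhibition vs no-enzyme and DMSO controls, 4-parameter Hill fit.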

The test system of the next test is CRL-7250. Kind of test: Cytotoxic Profiling of Annotated Libraries Using Quantitative High-Throughput Screening (AID 1296008). For max response: % is set by controls: 0 for no effect and ±100 for the full control effect. Note: nearly all actives have a fitted effect of over 60% in size. Note: potency is the fitted concentration of half-maximal effect. As to conditions: Five cell lines viability, CellTiter-Glo ATP luminescence, 48-72 h; max response: active compounds read low. A digest of the protocol: (§1)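 Compounds were pin-transferred onto cells and incubated 48 or 72 hr at 37 degree Celsius, 95% humidity. CellTiter-Glo was added, plates sat 10 min at room temperature, then ATP-coupled luminescence was imaged as the viability read-out.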
In general terms: In ATP-based viability assays light output follows the ATP content of the culture.

The test system of a further test is HEK293. The test is described as above. As to conditions: Five cell lines viability, CellTiter-Glo ATP luminescence, 48-72 h; max response: active compounds read low. A digest of the protocol:
as §1

The next test concerns HaCat. Described as above. The note with it: Five cell lines viability, CellTiter-Glo ATP luminescence, 48-72 h; max response: active compounds read low. A digest of the protocol: as §1
For the next test, the system named is NIH3T3. Described as above. As to conditions: Five cell lines viability, CellTiter-Glo ATP luminescence, 48-72 h; max response: active compounds read low. A digest of the protocol: as §1
A further test concerns CASKI. Kind of test: Primary qHTS to identify gynecologic anti-cancer compounds using libraries of approved drugs and bioactive compounds (AID 1345084). Note: nearly all actives have a fitted effect of over 55% in size. Note: potency is the fitted concentration of half-maximal effect. The note with it: Gynecologic cancer cell panel viability, ATPlite luminescence, 48 h; series mostly up to 57.5 µM. In outline: (§2)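 Cell viability after 48 h drug treatment, ATPlite luminescence readout; five doses.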
For a further test, the system named is Es-2. Described as above. As to conditions: Gynecologic cancer cell panel viability, ATPlite luminescence, 48 h; series mostly up to 57.5 µM. A digest of the protocol:
as §2

In a further test the test system is Hek293T. Described as above. The note with it: Gynecologic cancer cell panel viability, ATPlite luminescence, 48 h, control line for the selectivity index; series mostly up to 57.5 µM. In outline: as §2
The next test concerns PA-1. The description is as above. The note with it: Gynecologic cancer cell panel viability, ATPlite luminescence, 48 h; series mostly up to 57.5 µM. In outline: as §2
The subject of the next test is Tov-21-G. The test is described as above. The note with it: Gynecologic cancer cell panel viability, ATPlite luminescence, 48 h; series mostly up to 57.5 µM. In outline: as §2
For the next test, the system named is Tov112D. The test is described as above. The note with it: Gynecologic cancer cell panel viability, ATPlite luminescence, 48 h; series mostly up to 57.5 µM. In outline:
as §2

The subject of the next test is C33A. The description is as above. As to conditions: Gynecologic cancer cell panel viability, ATPlite luminescence, 48 h; series mostly up to 57.5 µM. In outline:
as §2

Another test deals with OV90. Described as above. As to conditions: Gynecologic cancer cell panel viability, ATPlite luminescence, 48 h; series mostly up to 57.5 µM. A digest of the protocol: as §2

Values without a mark were called inactive. Inconclusive results are not listed. Calls of active or inactive are those of the source. Calls come from the whole dose curve; as a rule, active = well fitted curve in the direction sought with a large enough effect; inconclusive = small, poorly fitted or top-dose-only effect, or another doubt; inactive = no such curve, though single readings can be large; an effect the other way counts as inactive or inconclusive.

Sequence of Glutathione peroxidase 1 (Homo sapiens) (P07203 whole entry, looked up): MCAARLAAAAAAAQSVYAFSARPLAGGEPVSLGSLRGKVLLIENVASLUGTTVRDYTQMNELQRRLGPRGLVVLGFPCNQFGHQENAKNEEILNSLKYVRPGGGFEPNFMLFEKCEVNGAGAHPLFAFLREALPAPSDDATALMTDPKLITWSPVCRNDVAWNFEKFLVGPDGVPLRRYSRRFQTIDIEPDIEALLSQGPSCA

Take `C=C1[C@@H](C)[C@H]2[C@H](Cc3ccccc3)NC(=O)[C@]23OC(=O)/C=C/C(=O)CCC[C@@H](C)C/C=C/[C@H]3[C@@H]1O`: the Potency entry in [1], in test [4], in test [5], in test [7] and in [8] was “inactive” each time. In addition, the Potency in test [2] was 20000 nM (active); in [3] it was 1450 nM (active); in the test on CRL-7250, 1640 nM (active); with HEK293 it was 1840 nM (active); with HaCat, 20600 nM (active); with NIH3T3, 1160 nM (active). Besides, the Potency in the test on CASKI was 15800 nM (active); in the test with Es-2 it was 14100 nM (active); in the test on Hek293T, 15800 nM (active); in the test on PA-1 it was 20000 nM (active); in the test on Tov-21-G, 15800 nM (active); in the test on Tov112D, 15800 nM (active). In addition, the result in test [6] was inactive.

Consider `CC(=O)OC[C@]12C[C@H](O)C(C)=C[C@H]1O[C@@H]1[C@H](O)[C@@H](OC(C)=O)[C@@]2(C)[C@]12CO2`, for which the Potency result in test [1], in test [2], in [4], in test [5], in test [7] and in test [8] was “inactive” throughout. Moreover, the Potency in test [3] was 6.4 nM (active); with CRL-7250, 36 nM (active); in the test with HEK293 it was 8.1 nM (active); in the test on HaCat it was 90.4 nM (active); in the test with NIH3T3, 45.3 nM (active); with C33A, 447 nM (active). Further, the Potency is 31.6 nM (active) in the test on CASKI; 199 nM (active) in the test with Es-2; 89.1 nM (active) in the test on Hek293T; 12600 nM (active) in the test with OV90; 1780 nM (active) in the test with PA-1; 178 nM (active) in the test with Tov-21-G. In addition, in the test with Tov112D, the Potency is 100 nM (active). Further, in [6], the compound was classed as inactive.

Consider `COC1CC(O[C@H]2CC[C@@]3(C)C(CCC4C3CC[C@]3(C)[C@@H](C5=CC(=O)OC5)CC[C@]43O)C2)OC(C)C1O` (stereo not given in full), for which the Potency entry in test [1], in [2], in [4], in [5], in test [7] and in test [8] was “inactive” throughout. Moreover, the Potency is 14.2 nM (active) in [3]; 31.7 nM (active) with CRL-7250; 79.6 nM (active) in the test on HEK293; 178 nM (active) with HaCat; 100 nM (active) with C33A; 141 nM (active) with CASKI. Also, the Potency is 158 nM (active) with Es-2, 141 nM (active) with Hek293T, 398 nM (active) with OV90 and 89.1 nM (active) in the test with Tov-21-G. Moreover, the max response in the test with NIH3T3 was -0.0473%.

Consider `C[C@H]1O[C@@H](n2cnc3c(N)ncnc32)C[C@@H]1O`, for which the Potency result in test [1], in [2], in test [3], in test [4], in test [5] and in [7] was “inactive” throughout. In addition, the Potency entry (in test [8]; in the test on C33A; in the test on CASKI; in the test with Es-2; in the test with Hek293T; in the test on OV90) was “inactive” each time. Besides, the Potency result in the test with PA-1, with Tov-21-G and in the test with Tov112D was “inactive” each time. The compound was called inactive in [6]. The max response was 0.373% in the test with CRL-7250, 0.909% with HEK293, 3.49% in the test on HaCat and 1.47% in the test with NIH3T3.
